According to PubChem BioAssay AID1159580 (chemical genetic matrix, 2015):
“And” between values parts separate entries of the source, which are not always exact repeats. Equal values may be shown once. Among all 5,500 compounds or so, about 2,000 (36%) were called active. About 18% were inconclusive and are not listed. No stated cut-off is given here; in the data, active means normalized growth mostly below about 0.91 (no sharp cut-off); inconclusive means no clear call, values can overlap the other calls; inactive means mostly above about 0.92. The list shows a part of the results.

Assay: chemical genetic growth profiling, strain panel (AID 1159580);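 further: tested at 20 µM; growth read once vehicle control cultures reached saturation at 30 °C; 1 = growth at the plate median or of vehicle wells; lower values mean less growth of the strain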
Settings: S. cerevisiae deletion strains, growth OD

Measured: normalized growth

CC12CCC(=O)C=C1CCC1C2[C@@H](O)CC2(C)C1CC[C@]2(O)C(=O)COP(=O)(O)O (stereo partly drawn)
inactive: locus YAL013W, strain DEP1, active compounds read low 1.02 | locus YAL021C, strain ccr4, active compounds read low 1 | locus YAL026C, strain drs2, active compounds read low 0.999 | locus YAL030W, strain snc1, active compounds read low 1.01 | locus YBL061C, strain skt5, active compounds read low 0.998 | locus YBR009C, strain hhf1, active compounds read low 0.994 | locus YBR021W, strain FUR4, active compounds read low 1.02 | locus YBR023C, strain chs3, active compounds read low 0.992 | locus YBR171W, strain sec66, active compounds read low 1 | locus YBR229C, strain ROT2, active compounds read low 1.01 | locus YBR231C, strain swc5, active compounds read low 0.989 | locus YBR279W, strain paf1, active compounds read low 1 | locus YCL011C, strain gbp2, active compounds read low 0.991 | locus YCL016C, strain dcc1, active compounds read low 0.973 | locus YCL029C, strain bik1, active compounds read low 1.01 | locus YCL061C, strain MRC1, active compounds read low 0.999 | locus YCL069W, strain vba3, active compounds read low 1.01 | locus YCR088W, strain abp1, active compounds read low 0.995 | locus YDL005C, strain med2, active compounds read low 0.997 | locus YDL035C, strain GPR1, active compounds read low 1.01 | locus YDL040C, strain nat1, active compounds read low 1.01 | locus YDL074C, strain BRE1, active compounds read low 1.02 | locus YDL101C, strain DUN1, active compounds read low 1.01 | locus YDL185W, strain tfp1, active compounds read low 1 | locus YDL192W, strain arf1, active compounds read low 1.01 | locus YDR001C, strain nth1, active compounds read low 0.996 | locus YDR069C, strain doa4, active compounds read low 1.01 | locus YDR101C, strain arx1, active compounds read low 1.03 | locus YDR137W, strain rgp1, active compounds read low 0.992 | locus YDR150W, strain NUM1, active compounds read low 1.02 | locus YDR159W, strain sac3, active compounds read low 1 | locus YDR162C, strain NBP2, active compounds read low 1.01 | locus YDR195W, strain ref2 0.992 | locus YDR297W, strain sur2, active compounds read low 0.996 | locus YDR318W, strain mcm21, active compounds read low 0.999 | locus YDR334W, strain swr1, active compounds read low 0.998 | locus YDR335W, strain msn5, active compounds read low 1.01 | locus YDR388W, active compounds read low 1 | locus YDR392W, strain spt3, active compounds read low 0.928 | locus YDR502C, strain sam2, active compounds read low 1 | locus YEL003W, strain gim4, active compounds read low 1 | locus YEL037C, strain rad23, active compounds read low 1.01 | locus YEL061C, strain CIN8 (second series), active compounds read low 1 | locus YEL061C, strain CIN8, active compounds read low 1.02 | locus YER015W, strain faa2, active compounds read low 1 | locus YER016W, strain bim1, active compounds read low 1 | locus YER110C, active compounds read low 1.01 | locus YER111C, strain swi4, active compounds read low 1 | locus YER155C, strain BEM2 (second series), active compounds read low 1.01 | locus YER155C, strain BEM2, active compounds read low 1.01 | locus YER167W, strain BCK2, active compounds read low 1.01 | locus YFR010W, strain ubp6, active compounds read low 1.01 | locus YGL078C, strain dbp3, active compounds read low 0.994 | locus YGL086W, strain mad1, active compounds read low 1 | locus YGL167C, strain pmr1, active compounds read low 0.996 | locus YGL173C, strain kem1, active compounds read low 0.995 | locus YGL227W, strain vid30, active compounds read low 0.996 | locus YGL240W, strain doc1, active compounds read low 1.01 | locus YGL248W, strain PDE1, active compounds read low 1 | locus YGL253W, strain hxk2, active compounds read low 1.01 | locus YGR078C, strain PAC10, active compounds read low 1.01 | locus YGR135W, strain pre9, active compounds read low 0.997 | locus YGR229C, strain SMI1, active compounds read low 1.02 | locus YGR252W, strain gcn5, active compounds read low 0.958 | locus YHR013C, strain ard1, active compounds read low 0.991 | locus YHR027C, strain rpn1, active compounds read low 0.994 | locus YHR030C, strain SLT2, active compounds read low 1.02 and 0.987 | locus YHR079C, strain IRE1 (second series), active compounds read low 1 | locus YHR079C, strain IRE1, active compounds read low 0.96 | locus YHR094C, strain hxt1, active compounds read low 1.01 | locus YHR129C, strain ARP1, active compounds read low 1.01 | locus YHR142W, strain chs7, active compounds read low 0.993 | locus YHR200W, strain rpn10, active compounds read low 1.01 | locus YIL066C, strain RNR3, active compounds read low 1.02 | locus YIL073C, strain SPO22, active compounds read low 1.01 | locus YIL125W, strain kgd1, active compounds read low 0.985 | locus YIR030C, strain dcg1, active compounds read low 1.01 | locus YJL092W, strain hpr5, active compounds read low 1 | locus YJL095W, strain BCK1 (second series), active compounds read low 0.995 | locus YJL095W, strain BCK1, active compounds read low 1.01 and 0.981 | locus YJL115W, strain asf1, active compounds read low 0.997 | locus YJL129C, strain trk1, active compounds read low 1.01 | locus YJL134W, strain LCB3, active compounds read low 1.01 | locus YJL154C, strain vps35, active compounds read low 1 | locus YJL164C, strain tpk1, active compounds read low 0.995 | locus YJL166W, strain qcr8, active compounds read low 0.986 | locus YJL168C, strain set2, active compounds read low 0.998 | locus YJL187C, strain SWE1 (second series), active compounds read low 1.01 | locus YJL187C, strain SWE1, active compounds read low 1 | locus YJR043C, strain POL32, active compounds read low 1.02 | locus YJR066W, strain TOR1, active compounds read low 0.917 | locus YKL009W, strain mrt4, active compounds read low 1.01 | locus YKL068W, active compounds read low 1.01 | locus YKL085W, strain MDH1 (second series), active compounds read low 1 | locus YKL085W, strain MDH1, active compounds read low 1 | locus YKL160W, strain elf1, active compounds read low 0.985 | locus YKL190W, strain CNB1, active compounds read low 1.02 | locus YKR001C, strain vps1, active compounds read low 0.997 | locus YKR026C, strain gcn3, active compounds read low 1.01 | locus YKR091W, strain srl3, active compounds read low 1 | locus YLL001W, strain dnm1, active compounds read low 0.982 | locus YLL026W, active compounds read low 1 | locus YLL041C, strain sdh2, active compounds read low 0.997 | locus YLR027C, strain aat2, active compounds read low 1.01 | locus YLR039C, strain RIC1, active compounds read low 0.976 | locus YLR058C, strain SHM2, active compounds read low 1 | locus YLR102C, strain apc9, active compounds read low 0.998 | locus YLR113W, strain HOG1, active compounds read low 1 | locus YLR221C, strain rsa3, active compounds read low 0.986 | locus YLR258W, strain gsy2, active compounds read low 1.03 | locus YLR262C, strain YPT6 (second series), active compounds read low 0.987 | locus YLR262C, strain YPT6, active compounds read low 1.06 | locus YLR268W, strain sec22, active compounds read low 0.993 | locus YLR320W, strain mms22, active compounds read low 0.994 | locus YLR330W, strain CHS5, active compounds read low 1.01 | locus YLR342W, strain FKS1 (second series), active compounds read low 1 | locus YLR342W, strain FKS1, active compounds read low 1 | locus YLR357W, strain rsc2, active compounds read low 0.998 | locus YLR370C, strain arc18, active compounds read low 1.01 | locus YLR371W, strain rom2, active compounds read low 0.994 | locus YLR384C, strain iki3, active compounds read low 0.995 | locus YLR418C, strain cdc73, active compounds read low 0.982 | locus YML016C, strain PPZ1, active compounds read low 1 | locus YML032C, strain rad52, active compounds read low 0.991 | locus YML120C, strain ndi1, active compounds read low 0.995 | locus YML124C, strain tub3, active compounds read low 0.999 | locus YMR058W, strain fet3, active compounds read low 0.998 | locus YMR078C, strain ctf18, active compounds read low 1 | locus YMR125W, strain sto1, active compounds read low 0.997 | locus YMR129W, active compounds read low 1 | locus YMR205C, strain PFK2, active compounds read low 0.983 | locus YMR223W, strain ubp8, active compounds read low 0.993 | locus YMR231W, strain pep5, active compounds read low 1 | locus YMR263W, strain SAP30, active compounds read low 1.02 | locus YMR307W, strain GAS1, active compounds read low 0.988 | locus YNL067W, strain RPL9B, active compounds read low 1.02 | locus YNL071W, strain lat1, active compounds read low 1 | locus YNL128W, strain TEP1, active compounds read low 1.03 | locus YNL183C, strain NPR1, active compounds read low 0.951 | locus YNL209W, strain ssb2, active compounds read low 1 | locus YNL233W, strain BNI4, active compounds read low 1.01 | locus YNL248C, strain rpa49, active compounds read low 1.01 | locus YNL250W, strain rad50, active compounds read low 1 | locus YNL271C, strain bni1, active compounds read low 1 | locus YNL298W, strain CLA4, active compounds read low 0.992 | locus YNL307C, strain MCK1, active compounds read low 1 | locus YNL322C, strain KRE1 (second series), active compounds read low 0.999 | locus YNR049C, strain mso1, active compounds read low 0.995 | locus YNR052C, strain pop2, active compounds read low 0.998 | locus YOL012C, strain htz1 0.651 | locus YOL147C, strain pex11, active compounds read low 1.01 | locus YOR001W, strain rrp6, active compounds read low 0.989 | locus YOR061W, strain CKA2, active compounds read low 1 | locus YOR069W, strain VPS5, active compounds read low 1.01 | locus YOR070C, strain gyp1, active compounds read low 0.999 | locus YOR080W, strain dia2, active compounds read low 0.999 | locus YOR083W, strain WHI5, active compounds read low 0.993 | locus YOR106W, strain vam3, active compounds read low 0.976 | locus YOR136W, strain idh2, active compounds read low 0.995 | locus YOR144C, strain elg1, active compounds read low 1 | locus YOR184W, strain ser1, active compounds read low 0.992 | locus YOR231W, strain MKK1, active compounds read low 0.981 | locus YOR265W, strain rbl2, active compounds read low 1 | locus YOR270C, strain vph1, active compounds read low 1.01 | locus YOR290C, strain snf2, active compounds read low 0.914 | locus YOR316C, strain cot1, active compounds read low 1.01 | locus YPL051W, strain arl3, active compounds read low 0.986 | locus YPL055C, strain LGE1, active compounds read low 1.01 | locus YPL078C, strain atp4, active compounds read low 0.995 | locus YPL106C, strain sse1, active compounds read low 0.969 | locus YPL240C, strain hsp82, active compounds read low 0.991 | locus YPL241C, strain CIN2, active compounds read low 1.01 | locus YPL256C, strain CLN2, active compounds read low 0.957 | locus YPR119W, strain clb2, active compounds read low 1 | locus YPR141C, strain kar3, active compounds read low 1.01 | locus YPR163C, strain tif3, active compounds read low 1.01 | locus YPR167C, strain met16, active compounds read low 0.998 | strain wtn01, active compounds read low 1
